Compound activity (PubChem)
TcdB inh: TcdB glycohydrolase inhibition. P18177. TcdB glycohydrolase enzymatic assay, plate reader. inhibition, % at 9.99 µM. 0.24% of 350,000 active. AID 652162; in the data active = inhibition above about 10%
Target sequence (P18177 whole entry, looked up): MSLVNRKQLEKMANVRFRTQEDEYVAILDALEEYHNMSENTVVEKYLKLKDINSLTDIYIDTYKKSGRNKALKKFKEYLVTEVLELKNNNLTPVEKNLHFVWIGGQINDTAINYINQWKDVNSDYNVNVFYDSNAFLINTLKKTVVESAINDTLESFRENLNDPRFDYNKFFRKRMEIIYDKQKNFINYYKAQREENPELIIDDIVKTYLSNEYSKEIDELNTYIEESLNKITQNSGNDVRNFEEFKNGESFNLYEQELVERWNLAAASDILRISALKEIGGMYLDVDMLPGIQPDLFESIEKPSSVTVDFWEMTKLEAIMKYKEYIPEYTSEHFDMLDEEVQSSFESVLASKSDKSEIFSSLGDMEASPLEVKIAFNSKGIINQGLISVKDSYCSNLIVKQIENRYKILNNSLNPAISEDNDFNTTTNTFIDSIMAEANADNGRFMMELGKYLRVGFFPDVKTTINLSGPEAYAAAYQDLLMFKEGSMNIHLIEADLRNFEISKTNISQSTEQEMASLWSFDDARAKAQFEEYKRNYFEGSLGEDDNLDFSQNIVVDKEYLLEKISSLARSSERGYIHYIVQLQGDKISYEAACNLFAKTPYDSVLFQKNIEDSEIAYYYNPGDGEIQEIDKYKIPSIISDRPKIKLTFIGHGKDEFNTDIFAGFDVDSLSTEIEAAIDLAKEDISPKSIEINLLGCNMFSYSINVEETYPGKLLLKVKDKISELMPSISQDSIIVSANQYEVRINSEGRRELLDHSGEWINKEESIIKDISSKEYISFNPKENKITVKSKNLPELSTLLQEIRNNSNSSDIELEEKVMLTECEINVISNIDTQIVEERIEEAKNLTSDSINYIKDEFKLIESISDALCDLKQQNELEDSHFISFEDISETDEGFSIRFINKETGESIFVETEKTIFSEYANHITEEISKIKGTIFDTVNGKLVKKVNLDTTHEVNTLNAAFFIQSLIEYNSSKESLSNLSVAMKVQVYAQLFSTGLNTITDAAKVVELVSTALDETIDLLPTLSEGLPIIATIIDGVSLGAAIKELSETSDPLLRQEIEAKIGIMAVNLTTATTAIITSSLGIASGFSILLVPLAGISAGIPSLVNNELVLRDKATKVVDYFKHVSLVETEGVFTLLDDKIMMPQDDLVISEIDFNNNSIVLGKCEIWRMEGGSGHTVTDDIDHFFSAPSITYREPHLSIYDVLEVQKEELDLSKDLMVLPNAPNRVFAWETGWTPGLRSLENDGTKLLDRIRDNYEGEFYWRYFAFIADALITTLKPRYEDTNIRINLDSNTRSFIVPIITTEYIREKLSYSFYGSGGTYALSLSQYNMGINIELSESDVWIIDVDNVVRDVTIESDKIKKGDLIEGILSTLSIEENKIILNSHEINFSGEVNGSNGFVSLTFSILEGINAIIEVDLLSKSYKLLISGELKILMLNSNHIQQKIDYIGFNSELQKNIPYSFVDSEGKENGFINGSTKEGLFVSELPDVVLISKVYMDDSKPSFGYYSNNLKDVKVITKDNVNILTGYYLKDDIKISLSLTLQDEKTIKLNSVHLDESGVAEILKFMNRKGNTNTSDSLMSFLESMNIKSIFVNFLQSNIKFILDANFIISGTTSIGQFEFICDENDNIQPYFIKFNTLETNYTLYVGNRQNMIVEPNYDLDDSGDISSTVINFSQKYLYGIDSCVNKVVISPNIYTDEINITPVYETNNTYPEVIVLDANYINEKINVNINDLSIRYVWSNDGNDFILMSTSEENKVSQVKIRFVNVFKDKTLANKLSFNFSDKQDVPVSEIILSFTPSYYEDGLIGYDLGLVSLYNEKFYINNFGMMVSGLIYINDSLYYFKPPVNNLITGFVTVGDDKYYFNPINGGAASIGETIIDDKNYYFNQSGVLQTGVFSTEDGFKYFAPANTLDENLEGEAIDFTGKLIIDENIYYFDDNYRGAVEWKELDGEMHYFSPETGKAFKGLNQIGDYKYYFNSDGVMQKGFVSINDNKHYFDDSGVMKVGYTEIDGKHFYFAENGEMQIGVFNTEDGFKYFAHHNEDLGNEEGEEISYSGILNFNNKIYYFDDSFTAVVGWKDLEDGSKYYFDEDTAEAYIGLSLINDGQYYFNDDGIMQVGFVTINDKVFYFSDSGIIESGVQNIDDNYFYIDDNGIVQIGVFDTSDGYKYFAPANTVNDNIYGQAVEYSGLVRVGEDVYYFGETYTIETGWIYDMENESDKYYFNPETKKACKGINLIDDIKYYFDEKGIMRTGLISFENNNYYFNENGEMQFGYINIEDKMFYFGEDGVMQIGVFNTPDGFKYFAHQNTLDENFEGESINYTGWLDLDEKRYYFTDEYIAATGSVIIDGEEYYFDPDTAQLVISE
Bead autofluor: counter-screen for toxin protease inhibitors: compound fluorescence | fluorescence intensity (test concentration not listed) | 3.1% of 360,000 active | compound autofluorescence counterscreen, microsphere flow cytometry; stronger effect = higher value; in the data active = fluorescence intensity above about 16000; inconclusive = no clear call, values can overlap the other calls
BoNT A protease: BoNT A light chain protease inhibition; 0.17% of 360,000 active; multiplex microsphere protease substrate cleavage, flow cytometry; inhibition, % at 10 µM
Anthrax LF prot: inhibitors of Bacillus anthracis lethal factor protease; 0.12% of 360,000 active; multiplex microsphere protease cleavage assay, LF; P15917; inhibition, % at 10 µM
BoNT-F LC inh: inhibitors of Botulinum neurotoxin F light chain protease; Multiplex microsphere protease cleavage assay, flow cytometry; inhibition, % at 10 µM; 0.22% of 360,000 active; AID 588497; in the data active = inhibition above about 35%, passing the limit was not always enough; inconclusive = no clear call, values can overlap the other calls
Large screens that a line does not name were inactive. The sample as a whole holds a higher share of hits than the screen did. Cut-off read from the data, not from the text of the source, unless noted: active = inhibition above about 30%; inconclusive = no clear call, values can overlap the other calls; inactive = below that.

COc1ccccc1N1CCN(C(=O)C2CCC(Cn3c(=S)[nH]c4ccccc4c3=O)CC2)CC1 (stereo unspecified)	Bead autofluor 17156 (no result: TcdB inh)
CC1(C)C2CCC1(C)C(NC(=O)CCN1CCCCC1)C2 (stereo unspecified)	none (no result: TcdB inh)
O=C(Nc1ccon1)c1cc2c(s1)CCCCCC2	Bead autofluor 16721, BoNT A protease inconclusive (no result: TcdB inh)
O=C(CSc1nnc(SCC(=O)NCc2ccc3c(c2)OCO3)s1)NCc1ccc2c(c1)OCO2	none (no result: TcdB inh)
Cc1onc(-c2ccccc2)c1C(=O)N(Cc1ccco1)Cc1cccs1	TcdB inh 16
CCOC(=O)c1cc(CC)sc1NC(=O)c1ccc(N2CCOCC2)c([N+](=O)[O-])c1	Bead autofluor 19127
Cc1nn(Cc2ccc(Cl)cc2Cl)c(C)c1NC(=O)CCl	Bead autofluor 19112, BoNT A protease inconclusive (no result: TcdB inh)
CCCC1CCC(c2nc(-c3cccnc3)no2)CC1 (stereo unspecified)	Bead autofluor 19821, BoNT A protease inconclusive (no result: TcdB inh)
CS(=O)(=O)N(Cc1ccc(C(=O)NCCSCc2ccco2)cc1)c1ccccc1	Bead autofluor 21841 (no result: TcdB inh)
COc1cccc(-c2[nH]nc3c2C(c2ccsc2)C(C#N)=C(N)O3)c1 (stereo unspecified)	Bead autofluor 22773 (no result: TcdB inh)
COC(=O)c1ccccc1NC(=O)C1CCCN(S(=O)(=O)c2ccccc2)C1 (stereo unspecified)	Bead autofluor 19578, BoNT A protease inconclusive (no result: TcdB inh)
COC(=O)[C@H](Cc1ccccc1)NC(=O)NCc1cccs1	Bead autofluor 19692 (no result: TcdB inh)
CN1CCN(C(=O)C[C@@H]2C[C@@H]3c4cc(NC(=O)NC5CCCCC5)ccc4O[C@@H]3[C@@H](CO)O2)CC1	none (no result: Bead autofluor, BoNT A protease, Anthrax LF prot, BoNT-F LC inh)
COc1ccccc1CNC(=O)c1ccc(CS(=O)(=O)c2ccccc2OC)o1	Bead autofluor 22833 (no result: TcdB inh)
O=C(O)CCCc1nc(-c2ccccc2)no1	Bead autofluor 16634 (no result: TcdB inh)
CN(CC(=O)Nc1ccc(C#N)cc1)Cc1ccc(Cl)cc1Cl	Bead autofluor 22298 (no result: TcdB inh)
FC(F)(F)c1cnc(/C=C/Nc2ccccc2Cl)c(Cl)c1	Bead autofluor 22771 (no result: TcdB inh)
C[C@@H]1CN([C@H](C)CO)C(=O)CCCn2cc(nn2)CO[C@@H]1CN(C)C	none (no result: Bead autofluor, BoNT A protease, Anthrax LF prot, BoNT-F LC inh)
Cc1sc(NC(=O)c2oc3ccccc3c2C)c(C#N)c1C	none
CC(C(N)=O)N1C(=O)c2cccc3cccc1c23 (stereo unspecified)	Bead autofluor 23424
CCCNC(=O)C[C@H]1CC[C@@H]2[C@@H](COc3ccc(NC(=O)Nc4ccccc4F)cc3C(=O)N2C)O1	none (no result: Bead autofluor, BoNT A protease, Anthrax LF prot, BoNT-F LC inh)
O=C(COC(=O)c1ccc(Cl)s1)c1cc2ccccc2o1	Bead autofluor 20753 (no result: TcdB inh)
Cc1nc2ccccc2cc1C(=O)N/N=C/c1cccs1	BoNT-F LC inh 38
CCOc1ccc(C(=O)NC2CCCCCCC2)cc1	none
Cc1cn(C(=O)c2ccccc2)c(=S)n1-c1ccc(Cl)cc1	Bead autofluor 17230 (no result: TcdB inh)
COc1ccc(-c2ccccc2C2=CC(=O)CC(C)(C)C2=O)cc1	none
CCC(C(=O)NC1CCCC1)N(C(=O)Cn1nnc(-c2ccc(OC)c(OC)c2)n1)c1cccc(O)c1 (stereo unspecified)	none
S=C(NCCc1ccccc1)Nc1ncccn1	TcdB inh 11
COc1ccc(NCC(=O)Nc2ccc(C#N)cc2)cc1Cl	Bead autofluor 22730 (no result: TcdB inh)
CC(=O)OCCN(C)c1cc(SC(C)C)c2nonc2c1[N+](=O)[O-]	none
O=C(C[C@@H]1C[C@@H]2c3cc(NC(=O)Nc4ccccc4)ccc3O[C@@H]2[C@@H](CO)O1)NCCN1CCCCC1	none (no result: Bead autofluor, BoNT A protease, Anthrax LF prot, BoNT-F LC inh)
CN(C[C@@H]1N[C@H](CO)[C@H]1c1ccccc1)C(=O)c1ccccn1	none (no result: Bead autofluor, BoNT A protease, Anthrax LF prot, BoNT-F LC inh)
O=C(C1CCCCC1)N1CC(=O)N2[C@H](CO)[C@H](c3ccc(C#CCc4ccccc4)cc3)[C@H]2C1	none (no result: Bead autofluor, BoNT A protease, Anthrax LF prot, BoNT-F LC inh)
CO/N=C/c1ccc(N2CCCC2)c([N+](=O)[O-])c1	none
O=C(C[C@@H]1CC[C@H](NC(=O)c2ccccc2)[C@H](CO)O1)Nc1ccc(-c2ccccc2)cc1	none (no result: Bead autofluor, BoNT A protease, Anthrax LF prot, BoNT-F LC inh)
CO[C@@H]1CN(C)C(=O)c2cc(NC(=O)Nc3c(C)noc3C)ccc2OC[C@@H](C)N(CCC(F)(F)F)C[C@@H]1C	none (no result: Bead autofluor, BoNT A protease, Anthrax LF prot, BoNT-F LC inh)
COC(=O)C[C@H]1C[C@@H]2c3cc(NC(=O)NC4CCCCC4)ccc3O[C@@H]2[C@H](CO)O1	none (no result: Bead autofluor, BoNT A protease, Anthrax LF prot, BoNT-F LC inh)
COc1ccc(C(=O)NC2CCSC2=O)cc1 (stereo unspecified)	none (no result: TcdB inh)
CCOC(=O)N1CCC(n2c(SCC(=O)NCCC3=CCCCC3)nc3ccccc3c2=O)CC1	Bead autofluor 19812 (no result: TcdB inh)
O=C(N/N=C/c1ccccc1[N+](=O)[O-])c1ccc2nc[nH]c2c1	Anthrax LF prot inconclusive, BoNT-F LC inh 49
CCOC(=O)CCc1c(C)nc2c(c(C)nn2-c2ccccc2)c1C	none
C[C@H](CO)N1C[C@H](C)[C@H](CN(C)C)Oc2ccc(NC(=O)NC3CCCCC3)cc2CC1=O	none (no result: Bead autofluor, BoNT A protease, Anthrax LF prot, BoNT-F LC inh)
CC(C)OC(=O)CSc1nnc2n1C(C)(C)Cc1ccccc1-2	Bead autofluor 16487 (no result: TcdB inh)
CCOC(=O)N1CCC(Nc2c(-c3ccc(C)cc3)c(=O)c2=O)CC1	none (no result: TcdB inh)
CN(CCO)c1cc(Sc2nc3ccccc3s2)c2nonc2c1[N+](=O)[O-]	Bead autofluor 21417
